Source: PubChem (National Center for Advancing Translational Sciences (NCATS))
Hits are enriched below; roughly 9.3% of the tested compounds scored in any of these assays.
NPC1 prom act: qHTS Assay for NPC1 Promoter Activators; AID 485313, 2010; Huh7 NPC1 promoter luciferase reporter, 24 h; Potency, µM (titrated, usually from 9.22 µM), usual class: activators; actives 2.4% (n = 320,000); note: nearly all actives have a fitted effect of over 60% in size
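In 1536-well qHTS, Huh7 cells harboring an NPC1 promoter–luciferase construct received compound for 24 h; activation was quantified by luminescence following luciferase reagent addition.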
FLuc counter: qHTS profiling assay for firefly luciferase inhibitor/activator using purifed enzyme and Km concentrations of substrates (counterscreen for miR-21 project) | Potency, µM (series often up to 57.5 µM), actives largely listed as inhibitors | Luciferin 4-monooxygenase (Photinus pyralis), P08659 | AID 588342, 2011 | actives 6.9% (n = 360,000) | purified FLuc, Km substrates, luminescence inhibition; note: nearly all actives have a fitted effect of over 55% in size
Target sequence (P08659 whole entry, looked up): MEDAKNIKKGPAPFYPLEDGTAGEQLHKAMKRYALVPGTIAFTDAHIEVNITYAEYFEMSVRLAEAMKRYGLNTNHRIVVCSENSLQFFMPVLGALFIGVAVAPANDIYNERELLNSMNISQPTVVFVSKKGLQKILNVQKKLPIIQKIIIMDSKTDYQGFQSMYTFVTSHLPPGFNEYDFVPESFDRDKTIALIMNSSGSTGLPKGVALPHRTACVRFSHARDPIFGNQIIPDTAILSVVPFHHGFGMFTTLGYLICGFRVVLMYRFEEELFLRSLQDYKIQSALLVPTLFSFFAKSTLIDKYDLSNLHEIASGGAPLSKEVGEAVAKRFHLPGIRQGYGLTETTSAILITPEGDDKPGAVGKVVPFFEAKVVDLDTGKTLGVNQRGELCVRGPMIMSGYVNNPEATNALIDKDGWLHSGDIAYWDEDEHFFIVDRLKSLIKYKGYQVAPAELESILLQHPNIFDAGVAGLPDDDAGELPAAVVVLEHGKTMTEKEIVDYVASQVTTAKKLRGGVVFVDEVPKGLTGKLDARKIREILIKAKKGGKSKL
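Biochemical qHTS of compounds, final roughly 60 µM downward over six points, against 10 nM purified firefly luciferase using Km concentrations of substrates (10 uM D-luciferin, 10 uM ATP) in Tris acetate pH 7.5 buffer; luminescence output.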
ELG1 genotox: qHTS screen for small molecules that induce genotoxicity in human embryonic kidney (HEK293T) cells expressing luciferase-tagged ELG1; HEK293T ELG1-luciferase reporter, luminescence, 16 h; Potency, µM (top dose mostly 46 µM), usual class: activators; actives 1.3% (n = 330,000); note: nearly all actives have a fitted effect of over 60% in size
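HEK293T cells expressing luciferase-tagged ELG1 were treated with compound or DMSO for 16 hr at 37°C. Luciferase activity was then read after 30 min with ONE-Glo at room temperature; rising signal flags genetic stress.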
ELG1 DNA repair: qHTS screen for small molecules that inhibit ELG1-dependent DNA repair in human embryonic kidney (HEK293T) cells expressing luciferase-tagged ELG1; HEK293T ELG1-luciferase reporter, luminescence, 16 h; DNA damage induced by 5-fluorouridine; Potency, µM (series often up to 46.1 µM), actives largely listed as inhibitors; actives 2.3% (n = 330,000); note: nearly all actives have a fitted effect of over 55% in size
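HEK293T cells expressing luciferase-tagged ELG1 (2,000/well) received 5-Fluorouridine plus compound or DMSO for 16 hr at 37 °C. Luciferase was read by ONE-Glo luminescence after 30 min at room temperature.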
Rab9 promoter act: qHTS Assay for Rab9 Promoter Activators; Potency, µM (series often up to 9.22 µM), usual class: activators; Huh7 Rab9 promoter-luciferase reporter, luminescence, 24 h; actives 2.8% (n = 320,000); note: nearly all actives have a fitted effect of over 60% in size
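Luminescence from Amplite-detected luciferase (10 minutes, ambient) reports Rab9 promoter activation. Before that, stable Rab9-luciferase Huh7 cells (1500/well, reduced-serum OP-MEM I plus 10% FBS) were exposed to compound for 24 hours at 37C.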
SMN2 splice up: qHTS Assay for Enhancers of SMN2 Splice Variant Expression. AID 1458, 2008. actives 2.8% (n = 210,000). Potency, µM (titrated, usually from 46.1 µM), hits mostly activators. HEK293 SMN2-luciferase splicing reporter, luminescence, 30-36 h; note: nearly all actives have a fitted effect of over 55% in size
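HEK293 cells carry an SMN2 minigene-luciferase reporter in which exon 7 inclusion puts luciferase in frame. Cells were seeded at 2000 cells/well, attached for 10-12 hours, then exposed to compounds for 30-36 hours at 37C before ONE-Glo luminescence.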
Hits are given with their value; 0 = inactive; ? = inconclusive; - = no result given; [ ] = another dose, or the depositor's remark. Calls come from the whole dose curve; as a rule, active = well fitted curve in the direction sought with a large enough effect; inconclusive = small, poorly fitted or top-dose-only effect, or another doubt; inactive = no such curve, though single readings can be large; an effect the other way counts as inactive or inconclusive.

SMILES	NPC1 prom act	FLuc counter	ELG1 genotox	ELG1 DNA repair	Rab9 promoter act	SMN2 splice up
O=C(COC(=O)c1ccccc1)NC1CCCCCC1	-	-	0	0	-	-
Cc1ccc(-c2nc3sc(C(N)=O)c(N)c3c3c2CCCC3)cc1	0	0	0	?	0	0
COc1ccccc1CNC(=O)C1CCC(CNS(=O)(=O)c2ccc(NC(C)=O)cc2)CC1 (configuration not stated)	0	0	0	0	0	-
CCOC(=O)c1cnc2c(cnn2C)c1NCCCN(C)C	0	0	0	0	0	0
COc1ccc(C(=O)O/N=C(\N)Cc2ccc(Cl)cc2)cc1OC	0	0	0	?	0	0
CCCn1c(C)cc(C(=O)COC(=O)c2ccc(Cl)c(S(=O)(=O)N3CCCC3)c2)c1C	0	2.39µM	0	?	0	0
C/C(=N\NC(=O)c1ccccc1NC(=O)c1ccc(Cl)cc1)c1ccncc1	?	0.027µM	0	?	?	0
N#Cc1ccccc1NC(=O)c1ccc2c(Cl)c3c(nc2c1)CCCC3	?	3.8µM	0	?	3.5µM	10µM
CCc1cc2cc(C)c(C)cc2nc1SCC(=O)NNC(=O)c1ccco1	0	0	0	0	0	0
COc1ccc(NC(=O)c2cnc3sccn3c2=O)cc1	?	?	4.11µM	?	2.51µM	14.1µM
Cn1c2c(c(=O)n(C)c1=O)C(C(F)(F)F)(C(F)(F)F)N=C(c1ccc(Cl)cc1)N2	0	0	0	0.65µM	0	0
Cc1cccc(NC(=O)Nc2ccc(Cl)cc2)n1	0	?	0	?	?	-
O=C(COC(=O)/C=C/c1ccc(C(F)(F)F)cc1)NC1CCCC1	0	0	0	0	0	-
O=S(=O)(Nc1cccc(-c2ccc(N3CCOCC3)nn2)c1)c1ccc(F)c(C(F)(F)F)c1	-	9.53µM	-	-	-	-
Cc1cc(C)n(C(=O)/C=C/c2cccs2)n1	0	17µM	0	?	0	-
O=C(OCc1nc2ccccc2s1)c1ccco1	0	6.75µM	?	?	0	0
CN1CCCN(C(=O)c2ccc(Br)s2)CC1	0	0	0	?	0	-
COc1cccc(CN(C)CC(=O)Nc2ccccc2N2CCOCC2)c1OC	0	0	0	0	0	0
COc1ccccc1C(CC(=O)Nc1ccc(C)c(C)c1)c1ccc(OC(C)C)cc1 (configuration not stated)	0	0	0	0	0	-
CCCCOc1ccc(C(=O)Nc2ccc(OCC(=O)N3CCOCC3)cc2)cc1	?	1.1µM	0	?	0	-
CC(=O)Nc1ccc(OCC(O)CN2CCN(c3ccc(C)c(Cl)c3)CC2)cc1 (configuration not stated)	0	0	0	?	0	0
Cc1ccc(C(=O)N2CCN(Cc3cc(=O)n4nc(-c5ccccc5)sc4n3)CC2)cc1	-	0	-	-	-	-
O=c1c(-c2ccc(O)cc2)coc2cc(O)cc(O)c12	5.8µM	21µM	16µM	?	13µM	25µM
N#C/C(=C/c1cccnc1)c1ccccc1	0	0	0	0	0	-
c1ccc2c(c1)NC1(CCCCCC1)n1c-2nc2ccccc21	?	13µM	4µM	?	3.2µM	10µM
SMILES	NPC1 prom act	FLuc counter	ELG1 genotox	ELG1 DNA repair	Rab9 promoter act	SMN2 splice up
Cc1nn(CC(=O)NCc2cccc(F)c2)c(=O)c2cccn12	0	0	0	0	0	-
Cc1ccc(-c2ccc(SCC(=O)NC3CCCC3)nn2)cc1	0	?	0	0	0	-
COC(=O)c1ccc2nc(Nc3nc4ccc(F)cc4s3)sc2c1	0	4.78µM	?	?	0	0
CC1CCCCC1NC(=O)/C(C#N)=C/c1ccccc1F (configuration not stated)	0	?	0	25.9µM	0	0
CCOC(=O)NNc1ccccc1	0	0	0	?	0	-
COc1ccc(NC(=O)c2cc(-c3cc(C)ccc3O)n[nH]2)cc1Cl	0	0	0	0	0	0
Cc1ccc(-c2cc(C(=O)N3CCOCC3)no2)cc1	0.32µM	0.54µM	?	?	0.32µM	-
COc1ccc(/C(N)=N/OC(=O)c2ccc3c(c2)OCO3)cc1OC	?	3µM	?	?	?	?
Cc1nc(N2CCOCC2)nc(N2CCCCC2C)c1[N+](=O)[O-] (configuration not stated)	0	0	0	0	0	-
O=C(NCc1ccc(Cl)cc1)c1cnn2ccccc12	3.98µM	13.5µM	?	?	2.51µM	?
CCOC(=O)C1CCCN(C(=O)CCC(=O)Nc2ccc3nc(N4CCOCC4)cc(C)c3c2)C1 (configuration not stated)	?	17µM	?	?	?	-
CSc1nc2sc3c(c2c(=O)n1C)CCC3	0	0	0	0	0	-
CC(C)C1C(=O)CC(c2ccccc2)NC1c1ccccc1 (configuration not stated)	0	0	0	0	0	-
Fc1ccc(-[n+]2nc(Nc3ccccc3)sc2-c2c3ccccc3cc3ccccc23)cc1	0	0	0	4.6µM	0	-
COCCn1ccc2c(OCC(=O)Nc3cc(OC)ccc3OC)cccc2c1=O	0	0	0	?	0	-
COc1cc2c(cc1OC)C(C)N(C(C)=O)CC2 (configuration not stated)	0	0	?	?	0	0.63µM
O=C(Nc1ccccc1N1CCOCC1)c1cc2c(s1)CCCCC2	0	4.8µM	0	0	?	-
Cc1cc(C)c(C#N)c(SCC(=O)Nc2ccc3c(c2)OCO3)n1	?	0	16µM	?	?	16µM
CCN(C[C@H]1N[C@@](CC)(C(=O)OC)[C@H]2C(=O)N(Cc3ccccc3)C(=O)[C@@H]12)C(=O)c1ccc(F)cc1	-	-	0	16µM	-	-
Cc1ccc(Nc2ncnc3sc(C)c(C)c23)cc1	0	21µM	?	?	0	?
Cc1ccnc(NC(=O)c2ccc3c(c2)OCO3)c1	0.501µM	2.13µM	?	?	0.447µM	-
C/C=C/c1ccc(OCC(=O)Nc2ccc(OC)c(OC)c2)c(OC)c1	0	0	0	16µM	0	0
O=S(=O)(c1ccc(F)cc1)N1CCCN(Cc2c(F)cccc2F)CC1	0	0	0	0	0	-
Cc1ccc(-c2noc(-c3nnn(CC(=O)Nc4ccc(C)cc4Cl)c3N)n2)cc1	-	0	-	-	-	-
COCCNCCCCOc1ccccc1-c1ccccc1	0	0	0	0	0	0
COc1ccc(/C=C/C(=O)c2cc3c(cc2N)OCO3)cc1	?	2.1µM	?	?	?	?
Cc1ccc(OCCC(=O)OCC(=O)Nc2ccc(N3CCOCC3)cc2)cc1	0	0	0	0	0	-
CCOc1ccc(/C=N/Nc2ccccn2)cc1OC	?	5.36µM	20.6µM	?	2.82µM	14.1µM
